According to PubChem BioAssay (NCATS):
Records with an inconclusive call do not appear. Activity calls are given as the source filed them. The call rests on the fitted dose curve; in most records, active means well fitted curve in the direction sought with a large enough effect; inconclusive means small, poorly fitted or top-dose-only effect, or another doubt; inactive means no such curve, though single readings can be large; an effect the other way counts as inactive or inconclusive.

Assays:
[1] = qHTS of pediatric cancer cell lines to identify multiple opportunities for drug repurposing: Primary screen for SK-N-SH cells (AID 1347098); further: nearly all actives have a fitted effect of over 65% in size; further: potency means the concentration at half of the fitted maximal effect
Summary of the method: (§1)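 Cells (500-1,000/well) rested 5 h, then received compounds for 48 h; metabolically active cells were measured by CellTiter-Glo luminescence. Final concentrations spanned up to 46 µM (MIPE, 11-point) or 0.59 nM-46 µM (NPC, 8-point) in primary screens, 11-point in follow-ups.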

[2] = qHTS of pediatric cancer cell lines to identify multiple opportunities for drug repurposing: Primary screen for NB1643 cells (AID 1347099); further: potency means the concentration at half of the fitted maximal effect; nearly all actives have a fitted effect of over 50% in size
Summary of the method: (§2)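 Quantitative HTS format: each compound titrated (MIPE 11 points from 0.78 nM, NPC 8 points from 0.59 nM) onto cells plated 5 hours earlier. After 48 h at 37 degrees C, CellTiter-Glo luminescence was recorded.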

[3] = qHTS of pediatric cancer cell lines to identify multiple opportunities for drug repurposing: Primary screen for LAN-5 cells (AID 1347100); further: potency means the concentration at half of the fitted maximal effect
Summary of the method: (§3)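 Viability after 48 h compound treatment at 37C, 500-1,000 cells/well, read as ATP luminescence with CellTiter-Glo. Primary screens used 11-point (MIPE, 0.78 nM-46 µM) or 8-point (NPC, 0.59 nM-46 µM) final concentrations; follow-up screens used 11-point dilutions.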

[4] = qHTS of pediatric cancer cell lines to identify multiple opportunities for drug repurposing: Primary screen for OHS-50 cells (AID 1347103); further: nearly all actives have a fitted effect of over 40% in size; further: potency means the concentration at half of the fitted maximal effect
Summary of the method: as §1

[5] = qHTS of pediatric cancer cell lines to identify multiple opportunities for drug repurposing: Primary screen for RD cells (AID 1347104); further: nearly all actives have a fitted effect of over 55% in size; further: potency means the concentration at half of the fitted maximal effect
Summary of the method: as §2

[6] = qHTS of pediatric cancer cell lines to identify multiple opportunities for drug repurposing: Primary screen for Rh30 cells (AID 1347107); further: nearly all actives have a fitted effect of over 75% in size; further: potency means the concentration at half of the fitted maximal effect
Summary of the method: as §3

[7] = qHTS of pediatric cancer cell lines to identify multiple opportunities for drug repurposing: Confirmatory screen for NB1643 cells (AID 1347109); further: nearly all actives have a fitted effect of over 45% in size; further: potency means the concentration at half of the fitted maximal effect
Summary of the method: as §3

[8] = qHTS of pediatric cancer cell lines to identify multiple opportunities for drug repurposing: Confirmatory screen for A673 cells (AID 1347110); further: potency means the concentration at half of the fitted maximal effect; nearly all actives have a fitted effect of over 65% in size
Summary of the method: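 A673 cells seeded at 500-1,000 cells/well, rested 5 h, then dosed; primary MIPE 11-point (0.78 nM to 46 µM), NPC (0.59 nM to 46 µM); confirmatory 11-point. CellTiter-Glo luminescence after 48 h.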

[9] = qHTS of pediatric cancer cell lines to identify multiple opportunities for drug repurposing: Confirmatory screen for SK-N-MC cells (AID 1347111);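 further: cells exposed to compound for 48 h before the readout; nearly all actives have a fitted effect of over 70% in size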; further: potency means the concentration at half of the fitted maximal effect
Summary of the method: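 SK-N-MC cells at 500-1,000 cells/well in growth media were pre-incubated 5 h, then exposed to compounds at 11-point dilutions for 48 h at 37 degrees C, 5% CO2. Viability was read as CellTiter-Glo luminescence.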

[10] = qHTS of pediatric cancer cell lines to identify multiple opportunities for drug repurposing: Confirmatory screen for BT-12 cells (AID 1347112); further: nearly all actives have a fitted effect of over 55% in size; further: potency means the concentration at half of the fitted maximal effect
Summary of the method: as §3

[11] = qHTS of pediatric cancer cell lines to identify multiple opportunities for drug repurposing: Confirmatory screen for LAN-5 cells (AID 1347113); further: nearly all actives have a fitted effect of over 65% in size; further: potency means the concentration at half of the fitted maximal effect
Summary of the method: as §3

[12] = qHTS of pediatric cancer cell lines to identify multiple opportunities for drug repurposing: Confirmatory screen for BT-37 cells (AID 1347117); further: nearly all actives have a fitted effect of over 55% in size; further: potency means the concentration at half of the fitted maximal effect
Summary of the method: as §3

[13] = qHTS of pediatric cancer cell lines to identify multiple opportunities for drug repurposing: Primary screen for BT-12 cells (AID 1347101); further: nearly all actives have a fitted effect of over 25% in size; further: potency means the concentration at half of the fitted maximal effect
Summary of the method: as §1

[14] = qHTS of pediatric cancer cell lines to identify multiple opportunities for drug repurposing: Primary screen for Rh18 cells (AID 1347102); further: nearly all actives have a fitted effect of over 65% in size; further: potency means the concentration at half of the fitted maximal effect
Summary of the method: as §3

[15] = qHTS of pediatric cancer cell lines to identify multiple opportunities for drug repurposing: Primary screen for MG 63 (6-TG R) cells (AID 1347105); further: nearly all actives have a fitted effect of over 50% in size; further: potency means the concentration at half of the fitted maximal effect
Summary of the method: as §2

[16] = qHTS of pediatric cancer cell lines to identify multiple opportunities for drug repurposing: Primary screen for control Hh wild type fibroblast cells (AID 1347106); further: nearly all actives have a fitted effect of over 55% in size; further: potency means the concentration at half of the fitted maximal effect
Summary of the method: as §3

[17] = qHTS of pediatric cancer cell lines to identify multiple opportunities for drug repurposing: Primary screen for Rh41 cells (AID 1347108); further: nearly all actives have a fitted effect of over 70% in size; further: potency means the concentration at half of the fitted maximal effect
Summary of the method: as §2

[18] = qHTS of pediatric cancer cell lines to identify multiple opportunities for drug repurposing: Confirmatory screen for NB-EBc1 cells (AID 1347115); further: nearly all actives have a fitted effect of over 45% in size; further: potency means the concentration at half of the fitted maximal effect
Summary of the method: as §3

[19] = qHTS of pediatric cancer cell lines to identify multiple opportunities for drug repurposing: Confirmatory screen for SJ-GBM2 cells (AID 1347116); further: potency means the concentration at half of the fitted maximal effect; nearly all actives have a fitted effect of over 60% in size
Summary of the method: (§4)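 Viability measured as metabolically active cells via CellTiter-Glo luminescence following 48 hours of compound exposure, 11-point dilutions in confirmatory testing. 500-1,000 cells/well plated 5 hours before dosing; controls were DMSO and 2.3 µM bortezomib.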

[20] = qHTS of pediatric cancer cell lines to identify multiple opportunities for drug repurposing: Confirmatory screen for DAOY cells (AID 1347114); further: nearly all actives have a fitted effect of over 65% in size
Summary of the method: as §4

Measured: Potency

CC(C)c1cc(C(=O)N2Cc3ccc(CN4CCN(C)CC4)cc3C2)c(O)cc1O
active: [1] 0.482 µM | [2] 0.187 µM | [3] 0.209 µM | [4] 0.769 µM | [5] 0.209 µM | [7] 0.369 µM | [8] 0.293 µM | [9] 0.585 µM | [10] 16.5 µM | [11] 0.465 µM | [12] 0.414 µM
inactive: [6]

CCCCc1nc2cc(C=CC(=O)NO)ccc2n1CCN(CC)CC
active: [1] 3.41 µM | [3] 0.0833 µM | [13] 0.193 µM | [14] 0.0148 µM | [5] 2.09 µM | [15] 3.72 µM | [16] 16.6 µM | [17] 0.935 µM | [7] 1.31 µM | [8] 2.08 µM | [9] 1.04 µM | [10] 4.14 µM | [11] 1.04 µM | [18] 3.29 µM | [19] 2.93 µM | [12] 1.85 µM

COc1cc2c(Oc3ccc4[nH]c(C)cc4c3F)ncnc2cc1OCCCN1CCCC1
active: [1] 7.64 µM | [3] 20.9 µM | [13] 24.3 µM | [5] 26.4 µM | [15] 23.5 µM | [16] 26.4 µM | [6] 23.5 µM | [17] 18.7 µM

Cc1cc(Nc2cc(CN3CCOCC3)c3nc(C)c(Cc4ccc(Cl)cc4F)n3n2)n[nH]1
active: [1] 6.81 µM | [3] 0.469 µM | [14] 13.2 µM | [4] 27.3 µM | [5] 20.9 µM | [15] 14.8 µM | [6] 14.8 µM | [17] 14.8 µM

c1ccc2c(CCNc3ccc(Nc4ccncc4)cc3)c[nH]c2c1
inactive: [16]
active: [1] 19.2 µM | [2] 5.26 µM | [3] 4.18 µM | [4] 6.85 µM | [17] 18.7 µM

C1Cc2[nH]nc(-c3nn[nH]n3)c2C1
inactive: [1] | [3] | [13] | [14] | [15] | [16] | [6] | [17]

Cc1coc2c1C(=O)C(=O)c1c-2ccc2c1CCCC2(C)C
inactive: [1] | [15] | [16] | [6] | [17]
active: [13] 21.7 µM | [14] 20.9 µM

CNC(=O)c1cc(Oc2ccc(NC(=O)Nc3cc(C(C)(C)C)nn3-c3ccc4ncccc4c3)c(F)c2)ccn1
active: [1] 19.2 µM | [2] 4.69 µM | [14] 20.9 µM | [4] 27.3 µM | [5] 10.5 µM | [17] 23.5 µM

C1=CCOCc2cc(ccc2OCCN2CCCC2)Nc2nccc(n2)-c2cccc(c2)OCC1
active: [1] 7.64 µM | [2] 7.43 µM | [3] 2.64 µM | [5] 11.8 µM | [6] 14.8 µM | [17] 5.9 µM

CCN(CC)CCNC(=O)c1ccc2nc(-c3ccccc3)c(-c3ccc(CN4CCC(n5c(=O)[nH]c6ccccc65)CC4)cc3)nc2c1
active: [1] 27.1 µM | [3] 5.9 µM | [14] 2.35 µM | [4] 3.43 µM | [16] 9.35 µM | [6] 18.7 µM | [17] 10.5 µM

CC=CC1=C(C(=O)O)N2C(=O)[C@H](NC(=O)[C@H](N)c3ccc(O)cc3)[C@@H]2SC1
active: [1] 19.2 µM | [2] 20.9 µM
inactive: [5] | [6] | [17] | [7] | [10] | [11] | [18] | [12]

COc1cc(C)c(Sc2cnc(NC(=O)c3ccc(CNC(C)C(C)C)cc3)s2)cc1C(=O)N1CCN(C(C)=O)CC1 (configuration not stated)
inactive: [16]
active: [1] 12.1 µM | [3] 2.64 µM | [4] 2.43 µM | [5] 14.8 µM | [15] 11.8 µM | [6] 8.33 µM | [17] 2.64 µM

CCCCCN(CCC12CC3CC(CC(C3)C1)C2)C(=O)NCCCc1ccncc1
active: [3] 16.6 µM | [4] 19.3 µM
inactive: [1] | [6]

COc1ccc(CC2SC(=O)NC2=O)cc1C(=O)NCc1ccc(C(F)(F)F)cc1 (configuration not stated)
inactive: [1] | [3] | [14] | [4] | [15] | [16] | [6] | [17]

Nc1cccc(-c2cc3c(Oc4cccc(O)c4)ncnc3[nH]2)c1
active: [1] 3.04 µM | [2] 20.9 µM | [3] 11.8 µM | [17] 5.9 µM

CC(O)C1C(=O)N2C(C(=O)O)=C(SC3CNC(C(=O)N(C)C)C3)C(C)C12 (configuration not stated)
inactive: [1] | [3] | [13] | [14] | [4] | [5] | [15] | [6] | [17]

Cc1c(C)n(Cc2ccc(-c3ccccc3C(=O)O)cc2)c2ccc(C(=O)N[C@@H](C)c3ccc([N+](=O)[O-])cc3)cc12
inactive: [14] | [16] | [6] | [7] | [9] | [10] | [11] | [20] | [18] | [12]
active: [1] 3.04 µM | [2] 0.187 µM | [13] 0.769 µM | [4] 2.73 µM | [5] 1.66 µM | [15] 18.7 µM

COc1cc(-c2nn(C3CCC(N4CCN(C(C)=O)CC4)CC3)c3ncnc(N)c23)ccc1NC(=O)c1cc2ccccc2n1C (configuration not stated)
active: [1] 3.41 µM | [3] 0.332 µM | [4] 2.17 µM | [5] 0.662 µM
